# PubChem BioAssay (Tox21)
# Several values for one entry are separate records, joined by “and”; a condition that tells them apart may be missing. Identical values can stand only once. Unmarked numbers belong to inactive results. Inconclusive results are not listed. A call without a number means that no potency is given here. Activity calls are given as the source filed them. Unless noted, the call rests on the fitted dose curve.
# Experiments:
# [1] = Nuclear factor erythroid 2-related factor 2/antioxidant responsive element (Nrf2/ARE) small molecule agonists: qHTS cell viability counter screen in human keratinocytes (AID 1919968; active means well fitted curve in the direction sought with a large enough effect in the repeat runs; an effect the other way counts as inactive or inconclusive; further: nearly all actives have a fitted effect of over 55% in size)
# Summary of the method: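 Seed 1,500 KeratinoSens cells per well, then incubate 5 h at 37 C/5% CO2. Add compounds in DMSO and incubate 23 h. Add CellTiter-Fluor, wait 1 h and read fluorescence.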
# [2] = Nuclear factor erythroid 2-related factor 2/antioxidant responsive element (Nrf2/ARE) small molecule agonists: luciferase reporter gene qHTS assay in human keratinocytes (AID 1919969); further: nearly all actives have a fitted effect of over 35% in size; further: potency means the concentration at half of the fitted maximal effect
# [3] = target: Gonadotropin-releasing hormone receptor (Homo sapiens) (UniProt P30968); test: Human gonadotropin-releasing hormone receptor (GnRHR) small molecule agonists, calcium flux assay in GnRHR-HEK293 cells (AID 1920063); further: nearly all actives have a fitted effect of over 35% in size
# Gonadotropin-releasing hormone receptor (Homo sapiens), sequence (P30968 whole entry, looked up): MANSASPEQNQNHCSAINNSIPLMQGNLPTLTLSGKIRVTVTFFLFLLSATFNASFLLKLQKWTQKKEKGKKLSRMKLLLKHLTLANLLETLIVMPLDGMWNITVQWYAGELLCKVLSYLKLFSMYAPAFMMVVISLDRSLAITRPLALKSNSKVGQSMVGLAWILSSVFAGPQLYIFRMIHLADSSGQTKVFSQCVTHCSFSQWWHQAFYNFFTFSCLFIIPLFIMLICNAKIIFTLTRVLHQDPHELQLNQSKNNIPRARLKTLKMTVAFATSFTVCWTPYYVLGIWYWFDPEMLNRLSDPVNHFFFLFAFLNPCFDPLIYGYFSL
# Summary of the method: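 Cells: HEK293 stably expressing human GnRHR. Steps: overnight (18 h) culture, 1 h calcium dye loading at 37 C, compound addition, kinetic fluorescence read at 480/540 nm. Each compound tested at 15 concentrations in triplicate.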
# [4] = target: KiSS-1 receptor (Homo sapiens) (UniProt Q969F8); test: Human kisspeptin (KISS1R) small molecule agonists, calcium flux assay in KISS1R-HEK293 cells (AID 1920064; active means well fitted curve in the direction sought with a large enough effect in the repeat runs; an effect the other way counts as inactive or inconclusive)
# KiSS-1 receptor (Homo sapiens), sequence (Q969F8 whole entry, looked up): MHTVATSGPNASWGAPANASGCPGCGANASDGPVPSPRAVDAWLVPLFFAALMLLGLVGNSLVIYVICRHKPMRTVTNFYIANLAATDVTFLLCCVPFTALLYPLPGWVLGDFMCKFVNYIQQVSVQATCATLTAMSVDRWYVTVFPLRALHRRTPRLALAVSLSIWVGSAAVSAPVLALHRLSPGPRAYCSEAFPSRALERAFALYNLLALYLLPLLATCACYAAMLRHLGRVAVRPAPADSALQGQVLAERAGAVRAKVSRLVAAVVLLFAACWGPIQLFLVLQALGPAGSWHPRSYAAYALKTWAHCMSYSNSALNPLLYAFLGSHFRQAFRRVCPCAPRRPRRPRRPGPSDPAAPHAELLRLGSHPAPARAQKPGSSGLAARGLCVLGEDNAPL
# Summary of the method: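 Cells plated and incubated 18 h; dye added, 1 h at 37 C; compounds in DMSO pinned in; signal read at 480/540 nm every second for 3 min. Each compound tested at 15 concentrations in triplicate.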
# [5] = G protein-coupled receptor (GPCR) small molecule agonists, calcium flux assay: HEK293 wild type cell line counter screen (AID 1920065)
# Summary of the method: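 Counter-screen of the Tox21 10K library for non-specific calcium release: dye-loaded cells received compounds in DMSO and were monitored by kinetic fluorescence (480/540 nm, 3 min). Fifteen concentrations, run in triplicate.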
# [6] = p53 small molecule agonists, cell-based qHTS assay with human liver microsomes (AID 1963577);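 further: p53 response element beta-lactamase reporter cells with liver microsomes plus NADPH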
# Summary of the method: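 p53RE-bla cells; 5 h settle, 37 C/5% CO2; cpd + HLM 0.5 mg/mL + NADPH 0.5 mg/mL (final); 16 h 37 C; LiveBLAzer 2 h RT dark; fluorescence readout.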
# [7] = p53 small molecule agonists, cell-based qHTS assay with human liver microsomes: qHTS cell viability counter screen (AID 1963579); further: nearly all actives have a fitted effect of over 45% in size
# Summary of the method: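 Luminescent CellTiter-Glo read-out, 30 min at room temperature, gauged cytotoxicity in p53RE-bla cells exposed 16 h at 37 C to DMSO-dissolved compounds with metabolic activation by human liver microsomes and NADPH, each 0.5 mg/mL final.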
# [8] = p53 small molecule agonists, cell-based qHTS assay with rat liver microsomes: qHTS cell viability counter screen (AID 1963580); further: nearly all actives have a fitted effect of over 45% in size
# Summary of the method: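 Viability is assessed in parallel with the p53 reporter read: HCT-116 p53RE-bla cells receive compounds plus rat microsomes and NADPH (0.5 mg/mL final apiece), incubate 16 h at 37 C, and then CellTiter-Glo luminescence is recorded.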
# [9] = p53 small molecule agonists, cell-based qHTS assay: qHTS cell viability counter screen (AID 1963581); further: nearly all actives have a fitted effect of over 45% in size
# Summary of the method: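 Cells: HCT-116 with p53 response element-driven beta-lactamase. Treatment: 16 h, 37 C, compounds in DMSO. Read: CellTiter-Glo luminescence after 30 min RT.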
# [10] = p53 small molecule agonists, cell-based qHTS assay (AID 1963582; active means well fitted activation curve with a large enough effect in the signal ratio in the repeat runs, not every such curve was filed as active; the % refers to the signal ratio)
# Summary of the method: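 Quantitative HTS in p53RE-bla cells: after a 5 h settling period, compounds delivered in DMSO were left on cells for 16 h at 37 C, and reporter induction was measured as fluorescence following 2 h substrate loading.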
# [11] = target: 5-hydroxytryptamine receptor 2A (Homo sapiens) (UniProt P28223); test: 5-hydroxytryptamine receptor 2A (HTR2A) small molecule antagonists, cell-based qHTS assay (AID 1963586); further: nearly all actives have a fitted effect of over 45% in size
# 5-hydroxytryptamine receptor 2A (Homo sapiens), sequence (P28223 whole entry, looked up): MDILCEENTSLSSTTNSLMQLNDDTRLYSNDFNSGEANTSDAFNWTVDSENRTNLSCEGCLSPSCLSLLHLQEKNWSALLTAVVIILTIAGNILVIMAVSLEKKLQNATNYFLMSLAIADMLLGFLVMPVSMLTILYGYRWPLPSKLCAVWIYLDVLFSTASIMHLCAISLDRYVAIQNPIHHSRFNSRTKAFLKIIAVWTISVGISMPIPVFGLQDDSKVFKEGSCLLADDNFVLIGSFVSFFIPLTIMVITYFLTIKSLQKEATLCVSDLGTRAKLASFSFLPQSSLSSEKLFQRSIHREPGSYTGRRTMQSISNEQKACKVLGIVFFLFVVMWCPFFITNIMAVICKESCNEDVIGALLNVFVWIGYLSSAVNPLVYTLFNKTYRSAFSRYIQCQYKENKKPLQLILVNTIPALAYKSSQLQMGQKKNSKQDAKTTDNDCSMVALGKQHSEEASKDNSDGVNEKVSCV
# Summary of the method: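 Antagonist-mode intracellular calcium assay: DOI (4 nM) added after 5 min compound pre-incubation at room temperature to dye-loaded HTR2A-CHO cells. Fluorescence followed for 3 min, sampled every second.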
# [12] = target: 5-hydroxytryptamine receptor 2A (Homo sapiens) (UniProt P28223); test: 5-hydroxytryptamine receptor 2A (HTR2A) small molecule agonists, cell-based qHTS assay (AID 1963587); further: nearly all actives have a fitted effect of over 30% in size
# Summary of the method: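 CHO cells stably expressing human HTR2A, plated 18 h, loaded with calcium dye 1 h at 37 C. Agonist mode: compounds added and intracellular calcium fluorescence recorded kinetically for 2 min at 1 sec intervals.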
# [13] = target: Muscarinic acetylcholine receptor M1 (Homo sapiens) (UniProt P11229); test: Cholinergic receptor muscarinic 1 (CHRM1) small molecule antagonists, cell-based qHTS assay (AID 1963588); further: nearly all actives have a fitted effect of over 40% in size
# Muscarinic acetylcholine receptor M1 (Homo sapiens), sequence (P11229 whole entry, looked up): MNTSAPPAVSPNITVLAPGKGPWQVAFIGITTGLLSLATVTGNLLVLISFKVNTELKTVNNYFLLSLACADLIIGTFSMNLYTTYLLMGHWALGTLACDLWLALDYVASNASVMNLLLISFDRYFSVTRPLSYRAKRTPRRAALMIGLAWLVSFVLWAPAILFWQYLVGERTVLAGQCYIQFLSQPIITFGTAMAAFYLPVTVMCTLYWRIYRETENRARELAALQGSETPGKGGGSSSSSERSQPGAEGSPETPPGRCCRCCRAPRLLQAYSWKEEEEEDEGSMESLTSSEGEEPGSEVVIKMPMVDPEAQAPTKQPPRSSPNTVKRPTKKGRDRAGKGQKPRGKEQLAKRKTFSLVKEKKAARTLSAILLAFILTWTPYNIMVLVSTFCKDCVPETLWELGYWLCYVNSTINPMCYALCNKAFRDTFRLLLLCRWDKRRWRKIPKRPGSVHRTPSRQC
# Summary of the method: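 CHRM1-CHO calcium-flux assay, antagonist mode. Cells were seeded 18 h, dye-loaded 1 h at 37 C and given compound for 5 min at RT, then acetylcholine was added at 50nM. FDSS fluorescence was read 3 min; 15 concentrations, three runs.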
# [14] = target: Muscarinic acetylcholine receptor M1 (Homo sapiens) (UniProt P11229); test: Cholinergic receptor muscarinic 1 (CHRM1) small molecule agonists, cell-based qHTS assay (AID 1963589); further: nearly all actives have a fitted effect of over 35% in size
# Summary of the method: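 Agonist-mode qHTS in CHO cells stably carrying human muscarinic M1. Intracellular calcium is tracked by fluorescence every second after compound transfer; each compound runs at 15 concentrations in three independent runs.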
# [15] = cAMP Responsive Elements (CRE) small molecule agonists, cell-based qHTS assay (AID 1963590)
# Summary of the method: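 Agonist mode qHTS in CRE-bla HEK 293T cells: compounds dosed from DMSO for 3 h at 37 C/5% CO2, followed by LiveBLAzer B/G FRET substrate for 2 h at room temperature.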
# [16] = cAMP Responsive Elements (CRE) small molecule antagonists, cell-based qHTS assay (AID 1963591; active means well fitted inhibition curve with a large enough effect in the signal ratio in the repeat runs, not every such curve was filed as active; the % refers to the signal ratio)
# Summary of the method: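 Antagonist mode: test compounds are co-incubated with the adenylyl cyclase activator NKH477 (0.25 uM final) on CRE-bla HEK293T cells for 3 h at 37 °C, followed by LiveBLAzer substrate loading.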
# [17] = target: Beta-2 adrenergic receptor (Homo sapiens) (UniProt P07550); test: Adrenergic beta2 receptor (ADRB2) small molecule antagonists, cell-based qHTS assay (AID 1963592); further: series mostly up to about 92 µM; nearly all actives have a fitted effect of over 50% in size
# Beta-2 adrenergic receptor (Homo sapiens), sequence (P07550 whole entry, looked up): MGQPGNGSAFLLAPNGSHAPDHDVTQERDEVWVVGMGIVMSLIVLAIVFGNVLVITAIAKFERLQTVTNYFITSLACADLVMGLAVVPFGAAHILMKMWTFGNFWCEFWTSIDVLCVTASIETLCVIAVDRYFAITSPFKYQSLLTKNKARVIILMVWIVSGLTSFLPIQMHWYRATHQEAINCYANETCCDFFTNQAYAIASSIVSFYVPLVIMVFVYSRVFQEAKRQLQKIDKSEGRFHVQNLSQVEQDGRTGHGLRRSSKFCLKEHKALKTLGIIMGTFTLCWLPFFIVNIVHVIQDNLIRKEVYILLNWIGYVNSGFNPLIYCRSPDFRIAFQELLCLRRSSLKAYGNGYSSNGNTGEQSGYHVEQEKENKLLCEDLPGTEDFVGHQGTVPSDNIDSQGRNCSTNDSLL
# Summary of the method: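 Cells (CHO, stable ADRB2 overexpression) incubated 18-20hr at 37C; compounds added from DMSO; agonist mix (1nM isoproterenol, 100uM IBMX, 25uM Ro-20-1724) added; 0.5hr RT; d2-cAMP and anti-cAMP-cryptate added; 1hr RT; 665/615 nm read.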
# [18] = target: Beta-2 adrenergic receptor (Homo sapiens) (UniProt P07550); test: Adrenergic beta2 receptor (ADRB2) small molecule agonists, cell-based qHTS assay (AID 1963593);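 further: CHO cells stably overexpressing human ADRB2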
# Summary of the method: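 CHO cells stably over-expressing ADRB2 were plated overnight at 37C, then dosed with compounds plus a stimulation mix containing 100uM IBMX and 25uM Ro-20-1724 for 0.5hr at room temperature. cAMP was measured by HTRF competition, 1hr.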
# [19] = target: D(2) dopamine receptor (Homo sapiens) (UniProt P14416); test: Dopamine D2 receptor (DRD2) small molecule agonists, cell-based qHTS assay (AID 1963594); further: nearly all actives have a fitted effect of over 35% in size
# D(2) dopamine receptor (Homo sapiens), sequence (P14416 whole entry, looked up): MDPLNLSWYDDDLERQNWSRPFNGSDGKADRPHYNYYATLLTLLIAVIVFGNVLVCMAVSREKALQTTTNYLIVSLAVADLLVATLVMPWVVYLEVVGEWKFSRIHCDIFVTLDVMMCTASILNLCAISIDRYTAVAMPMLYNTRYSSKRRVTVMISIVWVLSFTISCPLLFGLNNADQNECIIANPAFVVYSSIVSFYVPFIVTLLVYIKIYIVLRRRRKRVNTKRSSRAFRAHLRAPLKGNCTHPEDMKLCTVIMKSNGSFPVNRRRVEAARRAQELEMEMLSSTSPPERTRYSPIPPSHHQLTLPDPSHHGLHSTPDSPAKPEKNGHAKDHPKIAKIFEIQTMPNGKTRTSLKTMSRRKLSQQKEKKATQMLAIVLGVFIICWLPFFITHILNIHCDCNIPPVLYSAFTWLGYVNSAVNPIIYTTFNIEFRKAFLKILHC
# Summary of the method: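 HEK293 cells stably expressing human DRD2, pre-treated with PDE inhibitor Ro20-1724 (0.1 mM final) and compound 10 min at room temperature, then stimulated with NKH477 (200nM […]) for 30 min. cAMP read by HTRF (665/620 nm).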
# [20] = target: D(2) dopamine receptor (Homo sapiens) (UniProt P14416); test: Dopamine D2 receptor (DRD2) small molecule antagonists, cell-based qHTS assay (AID 1963595; active means well fitted inhibition curve with a large enough effect in the signal ratio in the repeat runs, with a control signal flat; the % refers to the signal ratio)
# Summary of the method: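 HEK293 cells stably expressing DRD2 were preincubated with 0.1 mM Ro20-1724, then with compound for 10 min at room temperature. Cells were stimulated with 200 nM NKH477 plus 12 nM quinpirole for 30 min, and cAMP was read by HTRF.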
compound,measurement,setting,value
CC1CC(=O)CC(C)(C)C1 (stereo not drawn),Potency,[1],inactive
same,Potency,[2],inactive
same,Potency,[3],inactive
same,Potency,[4],inactive
same,Potency,[5],inactive
same,Potency,[6],inactive
same,Potency,[7],inactive
same,Potency,[8],inactive
same,Potency,[9],inactive
same,Potency,[10],inactive
same,Potency,[11],inactive
same,Potency,[12],inactive
same,Potency,[13],inactive
same,Potency,[14],inactive
same,Potency,[15],inactive
same,Potency,[16],inactive
same,Potency,[17],inactive
same,Potency,[18],inactive
same,Potency,[19],inactive
same,Potency,[20],inactive
Cc1ccc(C(C)(C)C)cc1,Potency,[1],inactive
same,Potency,[2],inactive
same,Potency,[3],inactive
same,Potency,[4],inactive
same,Potency,[5],inactive
same,Potency,[6],inactive
same,Potency,[7],inactive
same,Potency,[8],inactive
same,Potency,[9],inactive
same,Potency,[10],inactive
same,Potency,[11],inactive
same,Potency,[12],inactive
same,Potency,[13],inactive
same,Potency,[14],inactive
same,Potency,[15],inactive
same,Potency,[16],inactive
same,Potency,[17],inactive
same,Potency,[18],inactive
same,Potency,[19],inactive
same,Potency,[20],inactive
CCC(C)S (stereo not drawn),"activity change, negative = cytotoxicity",[1],-0.322% [at 3.27 µM]
same,"activity, positive = activation",[2],-3.8% [at 3.27 µM]
same,activity change,[3],"-0.606% [at 2.04 µM, hits give high values]"
same,activation,[4],1.34% [at 2.72 µM]
same,activation,[5],0.0986% [at 2.04 µM]
same,activation,[6],0.369% [at 2.33 µM]
same,"activity change, negative = cytotoxicity",[7],2.56% [at 2.33 µM]
same,"activity change, negative = cytotoxicity",[8],2.16% [at 2.33 µM]
same,"activity change, negative = cytotoxicity",[9],10.6% [at 2.33 µM]
same,activation,[10],-0.925% [at 2.33 µM]
same,"activity, negative = inhibition",[11],36.9% [at 2.12 µM]
same,activation,[12],0.646% [at 2.65 µM]
same,"activity, negative = inhibition",[13],18.7% [at 2.17 µM]
same,activation,[14],0.317% [at 2.72 µM]
same,activation,[15],-0.121% [at 3.27 µM]
same,"activity change, negative = inhibition",[16],-3.11% [at 3.27 µM]
same,"activity change, negative = inhibition",[17],-1.77% [at 3.27 µM]
same,activation,[18],11% [at 3.27 µM]
same,activation,[19],5.57% [at 3.27 µM]
same,"activity change, negative = inhibition",[20],2.46% [at 3.28 µM]
CC(CO)CO,Potency,[1],inactive
same,Potency,[2],inactive
same,Potency,[3],inactive
same,Potency,[4],inactive
same,Potency,[5],inactive
same,Potency,[6],inactive
same,Potency,[7],inactive
same,Potency,[8],inactive
same,Potency,[9],inactive
same,Potency,[10],inactive
same,Potency,[12],inactive
same,Potency,[13],inactive
same,Potency,[14],inactive
same,Potency,[15],inactive
same,Potency,[16],inactive
same,Potency,[17],inactive
same,Potency,[18],inactive
same,Potency,[20],inactive
Cc1ccc(S(=O)(=O)NC2CCCCC2)cc1,Potency,[1],inactive
same,Potency,[2],inactive
same,Potency,[3],inactive
same,Potency,[4],inactive
same,Potency,[5],inactive
same,Potency,[6],inactive
same,Potency,[7],inactive
same,Potency,[8],inactive
same,Potency,[9],inactive
same,Potency,[10],inactive
same,Potency,[11],inactive
same,Potency,[12],inactive
same,Potency,[13],inactive
same,Potency,[15],inactive
same,Potency,[17],inactive
same,Potency,[18],inactive
same,Potency,[19],inactive
Nc1ccncc1N,Potency,[1],inactive
same,Potency,[2],inactive
same,Potency,[3],inactive
same,Potency,[4],inactive
same,Potency,[5],inactive
same,Potency,[6],inactive
same,Potency,[7],inactive
same,Potency,[8],inactive
same,Potency,[9],inactive
same,Potency,[10],inactive
same,Potency,[12],inactive
same,Potency,[13],inactive
same,Potency,[14],inactive
same,Potency,[15],inactive
same,Potency,[16],inactive
same,Potency,[17],inactive
same,Potency,[18],inactive
same,Potency,[19],inactive
same,Potency,[20],inactive
CC[C@]1(O)C[C@@H]2CN(CCc3c([nH]c4ccccc34)[C@@](C(=O)OC)(c3cc4c(cc3OC)N(C)[C@H]3[C@@](O)(C(=O)OC)[C@H](OC(C)=O)[C@]5(CC)C=CCN6CC[C@]43[C@@H]65)C2)C1,Potency,[1],inactive
same,Potency,[2],211 nM (active) and 596 nM (active)
same,Potency,[3],inactive
same,Potency,[4],inactive
same,Potency,[5],inactive
same,Potency,[6],inactive
same,Potency,[18],inactive
same,Potency,[19],inactive
same,Potency,[20],inactive
